In all, about 48,000 compounds went through this assay and about 13,000 (27%) showed an effect of 50% or more. Some of the results follow.

This test has as its system Wolbachia pipientis. In words: Anti-Wolbachia Cell-Based Screen. It is filed as functional. Also on record: scale not given: in the data most compounds retested in dose-response had high values. The settings on record: 5 µM.
As to `Cc1cnn(CC2CCCCN2C(=O)c2ccccc2-n2cccn2)c1` (stereo unspecified), the “Percent Effect” value was determined as 109.2%. Consider `CNc1cc(CNC(=O)c2ccnc(OC)c2)nc(-c2ccncc2)n1`, for which the “Percent Effect” value was determined as 103.5%.

Regarding `Cc1cc(C)c(C#N)c(N2CCC3(CCCN(CCO)C3=O)C2)n1` (stereo unspecified), the “Percent Effect” value was found to be 111.5%.

Take `O=C(Nc1cc(C(F)(F)F)ccc1Cl)c1ccc(N2CCOCC2)nn1`: the “Percent Effect” value was -2.027%.

For the compound `CC(NC(=O)CN(C)C(C)C)c1ccc(Oc2cccnc2)c(F)c1` (stereo unspecified), the “Percent Effect” value stood at 102.4%. With `CC(C)COCC1CN(Cc2ccsc2)Cc2ncn(C)c21` (stereo unspecified), the “Percent Effect” value turned out to be 90.56%. The value for `CC(O)(CNC(=O)c1cccnc1-n1cccn1)c1ccco1` (stereo unspecified) was 109%; that for `Cc1nc[nH]c1-c1nccn1-c1cccc(CN2CCCC2)c1` was 12.04%.

On to `CCn1cnnc1CNC(=O)NCC(C(C)C)N1CCOCC1` (stereo unspecified), for which the “Percent Effect” value is -2.117%.

On to `O=C(NCCOc1ccc(F)c(F)c1)NCc1ccncc1`, for which the “Percent Effect” value is -13.71%.

As for `OC1(CNCCSCc2ccccc2)CCCNC1` (stereo unspecified), the “Percent Effect” value is recorded as 3.749%. The value for `Cc1nn(C)c(Oc2ccc(Cl)cc2)c1CN1CCOC(CN)C1` (stereo unspecified) was -15.91%; that for `CCc1cc(NC2CCN(S(C)(=O)=O)CC2)n2nc(C)c(C)c2n1` was -8.298%; that for `CNC(=O)C1CN(c2ccc(F)cc2)CCN1.Cl` (stereo unspecified) was 158.3%.

Consider `CC(=O)N1CCOC2(CCN(C(=O)c3cnoc3C)CC2)C1`, for which the “Percent Effect” value is on record as 6.241%. Consider `Cn1cc(CN2C[C@@H]3COC[C@]3(C(=O)NCCc3ccccc3)C2)cn1.O=C(O)C(F)(F)F`, for which the “Percent Effect” value is reported as 92.46%. For the compound `CCn1nc(C)c(CNC(=O)C2COc3ccccc3C2)c1C` (stereo unspecified), the “Percent Effect” value was found to be -10.56%. Regarding `CCn1cc2c(n1)CN(S(=O)(=O)c1cn(C)cn1)CC2COC.O=C(O)C(F)(F)F` (stereo unspecified), the “Percent Effect” value is recorded as -7.552%. With `COc1ccccc1OCc1cc(C(=O)N2C[C@H](O)[C@@H](N(C)C)C2)n[nH]1`, the “Percent Effect” value is listed as 14.49%.

Consider `CC(NCc1cccnc1)c1ccc(OCC(=O)NC2CC2)cc1` (stereo unspecified), for which the “Percent Effect” value is reported as -5.583%. On to `CC(C)CCNC(=O)c1cccnc1Oc1cccnc1`, for which the “Percent Effect” value is reported as 3.255%. For the compound `CN(C)CC(=O)N1CCc2sc(C(=O)N3CCN(C)CC3)cc21`, the “Percent Effect” value amounted to 110.2%. In the case of `N#Cc1nccnc1N1CCC(CSc2ccccc2)C1` (stereo unspecified), the “Percent Effect” value is -2.144%.

As for `Cl.c1ccc(-c2ccc(C3CNCCO3)nc2)cc1` (stereo unspecified), the “Percent Effect” value was found to be -0.3347%. Consider `Cc1cc(CNCC2Cn3nnc(C)c3CO2)oc1C.O=C(O)C(F)(F)F` (stereo unspecified), for which the “Percent Effect” value is listed as -14.18%. The figure for `O=C(c1cccc(S(=O)(=O)NCCc2ccccn2)c1)N1CCOCC1` is -3.428%; for `Cc1nnsc1CN(C)C(=O)c1ccc(CSc2nnc[nH]2)o1` it is 17.62%. Take `CC(C)c1nc(C2CCCN2CCNS(C)(=O)=O)no1` (stereo unspecified): the “Percent Effect” value came to 98.61%. For the compound `CCc1noc(C(C)N2CCC(NS(=O)(=O)c3cccs3)CC2)n1` (stereo unspecified), the “Percent Effect” value was -6.324%. Consider `C[C@@H]1CN(Cc2nc(C(N)=O)no2)CC[C@@]1(O)C1CCOCC1`, for which the “Percent Effect” value was found to be -5.887%. For the compound `COCC1CN(S(=O)(=O)Cc2ccccc2)Cc2c1cnn2C.O=C(O)C(F)(F)F` (stereo unspecified), the “Percent Effect” value is -18.15%. For `COc1ccc(C)cc1C(C)NS(=O)(=O)c1ccc2c(c1)CCC(=O)N2` (stereo unspecified), the “Percent Effect” value was -0.1201%. `CCNC(=O)NC(=O)C(C)Nc1ccccc1OCCOC` (stereo unspecified): the “Percent Effect” value was 1.487%. Regarding `O=C(Nc1ccc(F)cc1)N1C[C@H]2C[C@H](C(=O)N3CCOCC3)[C@@H](C1)O2`, the “Percent Effect” value is 1.969%.

Consider `OC(CN1CCOCC1)CN1CCc2c(ncn2C2CC2)C1` (stereo unspecified), for which the “Percent Effect” value is listed as 4.204%. For `Cn1cnnc1C1CCCN(C(=O)COc2ccccc2Cl)C1` (stereo unspecified), the “Percent Effect” value was found to be 152.2%. In the case of `Cc1ccnc(N2CCN(Cc3ccccc3)CC(O)C2)c1` (stereo unspecified), the “Percent Effect” value is 10.83%. `Cc1n[nH]c(C)c1CCN(C)c1ccc(-c2nc(C3CC3)no2)cn1`: the “Percent Effect” value is reported as 5.085%.

Consider `O=C(Cc1cn2ccsc2n1)N1CCCC(n2cncn2)C1` (stereo unspecified), for which the “Percent Effect” value was determined as -11.33%.

Regarding `CCOC(=O)N1CCN(C(=O)C2CC(=O)N(c3ccccc3Br)C2)CC1` (stereo unspecified), the “Percent Effect” value was 18.95%. Turning to `COCCOC(=O)N1CCC(c2nccn2CC2CC2)CC1`, the “Percent Effect” value is recorded as 0.7863%. In the case of `CCc1nnc2n1CCN(Cc1csc(-c3ccccc3)n1)C2`, the “Percent Effect” value amounted to -8.809%. For `CCN(CC1CC1)C(=O)NCc1nnc2n1CCC2`, the “Percent Effect” value is reported as 96.27%. In the case of `O=C(c1nnn(-c2ccc(C(F)(F)F)cc2)n1)N1CCC(O)CC1`, the “Percent Effect” value is reported as 4.237%. The value for `CCc1nc(CN(C)C(=O)c2cc(NC(C)=O)ccc2Cl)no1` was -10.82%; that for `CCC(O)CN1CCN(C(=O)c2cc3ccccc3n2CC)CC1` (stereo unspecified) was 81.21%. Take `COc1cc(OC)cc(N2CCC(NCc3cccs3)C2=O)c1` (stereo unspecified): the “Percent Effect” value was found to be -13.31%. Regarding `CN(C)CCNC(=O)c1cc(-c2cnc(N(C)C)nc2)cn1CC1CC1`, the “Percent Effect” value is 102.4%. Turning to `Cn1ccc2c(C(=O)NCC3(C(N)=O)CCOCC3)cccc21`, the “Percent Effect” value is -19.6%. As to `CN(C)C(=O)c1cccc(C[S+]([O-])CC(=O)NC2CCCC2)c1` (stereo unspecified), the “Percent Effect” value is on record as 8.2%. Take `O=c1ccc(-c2ccccc2F)nn1CN1CCCCCC1`: the “Percent Effect” value came to 147.7%.

The values are drawn from ChEMBL document CHEMBL3988442, “University of Dundee, Small-Polar-MMV Screening Library” (2021).
